Screening results (PubChem BioAssay)
GLP1R cytotox: cytotoxicity counter-screen for GLP-1 receptor inverse agonists; HEK293 cAMP-luciferase reporter cells, luminescence, 24 h; 0.13% of 410,000 active; Potency, µM (doses to about 38.3 µM), hits mostly inhibitors; AID 624418;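 further: loss of luciferase light is scored as toxicity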
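Luminescence readout: signal drop marks cytotoxicity. Plated cells grew 12 h at 37 °C, 5% CO2, received 23 nL compound for 24 h, then got luciferase reagent, read after 12 min at RT.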
PTHR1 agonist: PTHR1 (human) receptor agonism; HEK293 GP2 PTHR1 cells, GloSensor cAMP luminescence, 1 h; Q03431; 0.075% of 410,000 active; Potency, µM (doses to about 115 µM), usual class: activators; further: nearly all actives have a fitted effect of over 55% in size
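HEK-293-derived GP2 cells expressing PTHR1 and a GloSensor cAMP reporter, 3,000/well, plated overnight, given luciferin plus IBMX (each 0.5 mM as added) for 1 h at 37 °C, then compound for 1 h at 37 °C. Luminescence was read after 15 min at room temperature.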
GLP1R inv ag: GLP-1 receptor (human) inverse agonism; P43220; HEK293 GLP-1R CRE-luciferase, luminescence, 24 h; GLP-1R form is constitutively active; Potency, µM (series often up to 38.3 µM), hits mostly inhibitors; 1.6% of 410,000 active; further: nearly all actives have a fitted effect of over 55% in size
Target sequence (P43220 whole entry, looked up): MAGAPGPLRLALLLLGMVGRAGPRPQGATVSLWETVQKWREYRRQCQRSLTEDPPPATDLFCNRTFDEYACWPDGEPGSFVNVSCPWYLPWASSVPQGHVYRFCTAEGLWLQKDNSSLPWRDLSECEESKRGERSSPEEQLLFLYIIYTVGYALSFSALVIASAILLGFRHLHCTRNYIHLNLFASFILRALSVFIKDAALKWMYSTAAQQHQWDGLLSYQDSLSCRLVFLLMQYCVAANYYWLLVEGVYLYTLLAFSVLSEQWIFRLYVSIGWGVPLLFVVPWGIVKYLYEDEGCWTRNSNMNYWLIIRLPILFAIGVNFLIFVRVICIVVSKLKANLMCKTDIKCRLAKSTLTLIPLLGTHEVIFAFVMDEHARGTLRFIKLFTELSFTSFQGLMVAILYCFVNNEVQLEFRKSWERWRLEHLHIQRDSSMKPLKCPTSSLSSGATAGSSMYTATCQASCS
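Luminescence readout: a drop in cAMP-driven luciferase signal flags inverse agonism at a constitutively active GLP-1R stably expressed in HEK293. Compound exposure lasted 24 hr at 37 deg C, 5% CO2.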
GLP1R ag: agonists of human GLP-1 receptor. Potency, µM (highest dose often 45.6 µM), hits mostly activators. 0.007% of 380,000 active. AID 624172. HEK293 GLP-1R CRE-luciferase, luminescence, 4-6 h; cells express a hypersensitive GLP-1R form
Hits are given with their value; i = inactive; ? = inconclusive; nt = not tested or not shown; ! = a repeat was not active. Rows were chosen to be rich in hits. Some 1.7% of all compounds tested hit in one or more screens of this group. The call rests on the fitted dose curve; in most records, active means well fitted curve in the direction sought with a large enough effect; inconclusive means small, poorly fitted or top-dose-only effect, or another doubt; inactive means no such curve, though single readings can be large; an effect the other way counts as inactive or inconclusive.

SMILES	GLP1R cytotox	PTHR1 agonist	GLP1R inv ag	GLP1R ag
CN(C)CCCN(Cc1ccccc1)C(=S)Nc1ccc(F)c(Cl)c1	?	i	1.8µM	i
COc1ccccc1NNC(=O)c1cc(C(C)(C)C)nn1Cc1ccccc1	i	i	?	i
Cc1cc(C(C)(C)C)ccc1OCCOCCN1CCCC1	i	i	13µM	i
Cc1ccc(S(=O)(=O)CC(=O)N2CCN(c3cccc(C(F)(F)F)c3)CC2)cc1	i	i	i	i
CCNc1nc(C23CC4CC(CC(C4)C2)C3)cs1	i	i	2.8µM	i
COc1ccc(C(=O)C(CN2CCCC2)c2ccccc2)cc1 (stereo unspecified)	?	i	5.6µM	i
COC(=O)c1[nH]c2ccc(C)cc2c1NC(=O)CN1CCN(c2ccccc2)CC1	?	i	10µM	i
CCC12C(=O)C(CC)(C(c3ccccc3)=C1c1ccccc1)[C@@H]1C(=O)N(c3ccccc3)C(=O)C12 (stereo partly specified)	i	i	3.2µM	i
Cc1cccc(NCc2ccc(O)c3ncccc23)c1C	?	i	i	i
COc1ccc2c(c1)c(CCNNC(=O)C(C)(C)C)c(C)n2C(=O)c1ccc(Cl)cc1	?	i	10µM	i
S=C(Nc1cc(Cl)cc(Cl)c1)NC1CCN(Cc2ccccc2)CC1	?	i	4µM	i
COC(=O)C1=C(C)N(Cc2ccc(C)cc2)C(=O)/C1=C\c1cc(OC)c(OC)c(OC)c1	i	i	4.47µM	i
CCC/C=C/c1ccc(CN2C(C(C)C)C(=O)N(Cc3cn(CCC4OCCO4)nn3)CCS2(=O)=O)cc1 (stereo unspecified)	i	i	10µM	i
CCC(C(=O)NCc1ccco1)N(C(=O)CNS(=O)(=O)c1ccccc1)C1CCCCC1 (stereo unspecified)	i	i	i	i
O=C(C1CCC(Cn2c(=S)[nH]c3ccccc3c2=O)CC1)N1CCN(c2ccccc2)CC1 (stereo unspecified)	i	i	3.55µM	i
Cc1oc2ccc(O)c(CN3CCN(C)CC3)c2c1C(=O)Nc1cccc(C(F)(F)F)c1	i	i	i	nt
COc1cccc(C(=O)NC(=S)Nc2ccccc2N2CCCC2)c1	?	i	5µM	i
O=C(NC(Cc1ccccc1)C(=O)N1CCc2ccccc2C1)c1ccccc1 (stereo unspecified)	i	i	8.9µM	i
COc1cc(OC)c(OC)cc1/C=C/c1nc2cc3ccccc3cc2c(=O)n1-c1ccc(F)cc1F	i	i	i	nt
O=C(N/N=C/c1ccco1)C1CC1(c1ccccc1)c1ccccc1 (stereo unspecified)	i	i	10µM	i
CN1CCN(c2ccc(NC(=O)COc3cccc4ccccc34)cc2)CC1	i	i	10µM	i
COc1cc(/C=N/NC(N)=S)ccc1OCc1ccc(C)cc1	12.6µM	i	?	i
COc1cccc(C(=O)Nc2ccccc2N2CCCC2)c1	i	i	i	i
S=C(Nc1ccccc1Cl)N(Cc1ccccc1)Cc1ccccn1	?	i	10µM	i
Cc1ccc2[nH]cc(C(c3ccccc3)c3cccs3)c2c1 (stereo unspecified)	i	i	10µM	nt
SMILES	GLP1R cytotox	PTHR1 agonist	GLP1R inv ag	GLP1R ag
CCOC(=O)C1=C(CN(CC)Cc2ccccc2)NC(=O)NC1c1ccc(Cl)cc1 (stereo unspecified)	i	i	10µM	i
O=C(/C=C/c1cccc(Br)c1)N1CCN(c2cccc(C(F)(F)F)c2)CC1	i	i	?	i
O=C(NCc1ccccc1)C(c1ccc(C(F)(F)F)cc1)n1c(=O)c(-c2cc3ccccc3[nH]2)nc2ccccc21 (stereo unspecified)	i	i	4.5µM	nt
O=C(CSc1nc(-c2ccc(F)cc2)cc(C(F)(F)F)n1)NCCc1ccccc1	i	i	i	i
COc1ccc(N(CC(=O)NC(C)c2ccccc2)S(=O)(=O)c2c(C)noc2C)cc1 (stereo unspecified)	i	i	8.9µM!	i
O=C(NCCN1CCCCC1)Nc1ccc(F)cc1	i	i	i	i
Cc1ccc(CN(Cc2ccco2)C(=O)COc2c(C)cc(C)cc2C)cc1	i	i	2.8µM	nt
CCn1c(CNc2nc(-c3ccccc3)cs2)nnc1SCC(=O)NCc1ccccc1	i	i	11µM	i
COC(=O)c1[nH]c2ccc(C)cc2c1NC(=O)CN1CCN(c2ccc(F)cc2)CC1	i	i	4µM	i
Cc1ccc(NC(=O)C2CC(=O)N(c3ccc4c5c(cccc35)CC4)C2)cc1 (stereo unspecified)	i	i	10µM	i
CC(C)OCCCN1C(=O)c2[nH]nc(-c3ccccc3O)c2C1c1ccccc1F (stereo unspecified)	i	i	?	nt
CC12C=CC(=O)C=C1CCC1C2C(O)CC2(C)C1CCC2(O)C(=O)COC(=O)CCC(=O)O (stereo unspecified)	nt	nt	nt	i
Cc1ccc(OCC(=O)N(Cc2ccco2)Cc2ccc(C)o2)cc1	i	i	?	nt
CCOc1cccc(C(=O)Nc2ccc3oc(Cc4ccc(Cl)cc4)nc3c2)c1	i	i	2.2µM	i
Cc1ccc(SCC(=O)NC(=O)NC2CCCC2)c(C)c1	i	i	i	i
CCOC(=O)c1cc(S(=O)(=O)N2CCN(c3ccc(C(C)=O)cc3)CC2)[nH]n1	i	i	i	nt
CO/N=C(\C(=O)N[C@@H]1C(=O)N2C(C(=O)OCOC(=O)C(C)(C)C)=C(C)CS[C@H]12)c1csc(N)n1	nt	nt	nt	i
CC1CCc2c(sc3nnn(Cc4ccccc4Cl)c(=O)c23)C1 (stereo unspecified)	i	i	i	nt
C=CCNC(=S)N/N=C/c1ccc(C)cc1C	?	i	?	i
CC(C)C(=O)OCC(=O)[C@@]12OC(C3CCCCC3)O[C@@H]1CC1C3CCC4=CC(=O)C=C[C@]4(C)C3[C@@H](O)C[C@@]12C (stereo partly specified)	nt	nt	nt	i
Clc1ccccc1-c1nnc(SCc2nc(-c3ccccc3)no2)n1-c1ccccc1	i	i	10µM	nt
CC(C)(C)NC(=O)C(c1ccc(O)cc1)N(C(=O)Cn1nnc(-c2ccc(F)cc2)n1)c1ccccc1F (stereo unspecified)	i	i	8.9µM	i
COc1ccccc1CN1COc2ccc3c(C)cc(=O)oc3c2C1	i	i	i	i
CC1CCC(C(C)C)C(OC(=O)COC(=O)c2cccn2C)C1 (stereo unspecified)	i	i	10µM	i
COc1cc(/C=N/NS(=O)(=O)c2ccc3ccccc3c2)ccc1OCc1ccc(C(=O)O)cc1	i	i	2.51µM	i
SMILES	GLP1R cytotox	PTHR1 agonist	GLP1R inv ag	GLP1R ag
Cc1cc(C)c(NC(=O)C(=O)NCCc2csc(-c3ccc(F)cc3)n2)c(C)c1	i	i	?	nt
CCN1CCCC1CNCC(O)COc1ccc(C(C)(C)C)cc1C (stereo unspecified)	i	i	5µM	i
COC(=O)c1ccc(NC(=O)CN2CCN(S(=O)(=O)c3ccc(Br)cc3)CC2)cc1	i	i	3.5µM!	i
Cc1cc(C)cc(SCc2noc(C(=O)NCC3CC3)c2C(=O)NCC2CC2)c1	i	i	8.9µM	i
O=C(Cc1cccs1)Nc1cccc(-c2nc3cc4ccccc4cc3[nH]2)c1	i	i	11µM	i
CCn1nc(-c2ccccc2)c(-c2ccccc2)c(C(=O)OCCOC)c1=O	i	i	i	nt
COC(=O)C1=C(C)N(Cc2ccc(C)cc2)C(=O)/C1=C\c1ccc(O)c(OC)c1	i	i	i	i
O=C(NCCc1ccccc1)c1ccc(Cn2c(SCc3cccc(F)c3)nc3cccnc32)cc1	i	i	i	nt
CCCOc1ccc(C(=O)C(CN2CCCC2)c2ccccc2)cc1 (stereo unspecified)	?	i	?	i
